Rows were chosen to be rich in hits. Some 10% of all compounds tested hit in one or more screens of this group.
Pf growth 48h – P. falciparum growth inhibition at 48 hours (one generation); P. falciparum luciferase growth in erythrocytes, 48 h; Potency, µM (doses to about 28.7 µM), for the others: at the highest dose activity change, negative = inhibition, actives largely listed as inhibitors; hit rate 5.9% among 310,000; further: on the % scale 0 is the no-effect control and ±100 the full control effect
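A one-generation exposure of luciferase-tagged malaria parasites in RPMI 1640/Albumax erythrocyte culture, 37 C and 5% CO2. Inhibition is inferred from decreased luminescence after adding detection reagent.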
SARS PLP yeast – blocks SARS-CoV papain-like protease in a yeast assay; S. cerevisiae expressing SARS-CoV PLpro, growth rescue; Potency, µM (titrated, usually from 32.9 µM), for inactives: at the highest dose activity, positive = growth rescue, actives largely listed as activators; hit rate 0.19% among 330,000; calls by dose curve; further: 0% is about no effect; nearly all actives have a fitted effect of over 55% in size
NS1 inh – blocks influenza NS1 protein function. Potency, µM (series often up to 46.1 µM), without a hit: at the top dose activity, positive = more growth. hit rate 0.4% among 270,000; calls by dose curve; further: actives are rising curves; nearly all actives have a fitted effect of over 50% in size
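OD600 was taken as the measure of yeast growth restored by compound in an NS1-expressing S. cerevisiae strain. Cells had been washed out of glucose medium and diluted 1:100 into galactose -URA medium, pH 6.0.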
Pf growth 96h – inhibits malaria parasite growth, 96 h | hit rate 6.9% among 320,000 | Potency, µM (doses to about 28.7 µM), for inactives: top-dose activity change, negative = inhibition, actives largely listed as inhibitors | AID 504834 | P. falciparum luciferase reporter growth, 96 h; further: on the % scale 0 is the no-effect control and ±100 the full control effect
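Readout is luminescence from an integrated firefly luciferase in P. falciparum. Red cells, 2% hematocrit and 0.05% parasitemia final, were cultured with compound through two parasite generations (96 hours) at 37 C, 5% CO2.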
Starred values were filed as active, the others as inactive; ? = inconclusive; . = no result given; [ ] = another dose, or the depositor's remark. Unless noted, the call rests on the fitted dose curve; in most records, active means well fitted inhibition curve with a large enough effect; inconclusive means small, poorly fitted or top-dose-only effect, or another doubt; inactive means no such curve, though single readings can be large or run the other way. Potency means the concentration at half of the fitted maximal effect.

SMILES	Pf growth 48h	SARS PLP yeast	NS1 inh	Pf growth 96h
O=[N+]([O-])c1cc(Cl)c(O)c(-[n+]2c(-c3ccccc3)cc(-c3ccccc3)cc2-c2ccccc2)c1	?	-3.8%	29.8%	?
Cc1cccc(OCC(=O)NC(=S)N2CCCc3ccccc32)c1	?	-1.7%	14.9%	9.28µM*
Cc1cc(C)c(C)c(S(=O)(=O)N2CCCN(C)CC2)c1C	8.6%	2.0%	5.2%	-5.2%
Cc1ccc(C(C)C)c(OCc2nn(CC(=O)c3ccc(OC(F)F)cc3)c3[n+]2CCCCC3)c1	1.85µM*	-0.5%	-1.7%	?
CCc1nnc(SCC(=O)Nc2ccc3ccccc3c2)n1N	.	-0.2%	.	.
Oc1ccc(Cl)cc1CNc1cccc2cccnc12	?	-12.5%	-118.0%	146.7%
Cc1csc(=O)n1CC(=O)Nc1ccc(C(C)C)cc1	50.7%	0.0%	.	141.9%
Cn1c(CNc2ccccc2O)nc2ccccc21	.	-23.3%	-86.2%	9.28µM*
CCOC(=O)[C@H]1[C@H]2COc3ccc(C)cc3[C@@H]2N2C(=O)c3cc(C)ccc3NC(=O)[C@@]12C	.	3.2%	.	.
CC1(C)Cc2cccc(OCC(=O)N3CCN(S(=O)(=O)c4ccccc4)CC3)c2O1	?	3.7%	-16.5%	4.65µM*
c1ccc(Cc2cc[n+](Cc3ccccn3)cc2)cc1	4.15µM*	0.9%	-5.4%	1.04µM*
CN/C=C1\C(=O)C(C)(C)Oc2ccc3ccc(=O)oc3c21	-8.7%	3.8%	-7.1%	.
CCN(CC(=O)Nc1cc(Cl)ccc1C)C(=O)CCS(=O)(=O)c1ccc(Cl)cc1	2.2%	-3.9%	11.3%	-14.7%
Cc1ccccc1C(=O)N1CCC(n2nccc2NC(=O)CCOc2ccccc2)CC1	?	2.9%	1.2%	?
COc1ccccc1N(Cc1ccccc1)S(=O)(=O)c1cccc(C(=O)Nc2cccc(C)n2)c1	9.28µM*	-13.3%	0.9%	?
CC1(C)CC(=O)C2=C(C1)N(c1cccc(Cl)c1)C(=O)NC2(C(F)(F)F)C(F)(F)F	8.6%	-17.1%	1.0%	-6.0%
CNC(=O)c1cc2c(-c3ccccc3)nn(C)c2s1	-18.5%[0.00184 µM]	-10.6%	-7.0%	-20.4%
CC1=Nc2ccccc2N=C(NC(=O)CSC(=S)N2CCCCC2)C1c1ccccc1 (stereo unspecified)	13.1µM*	-0.3%	6.8%	?
COc1cccc(C(=O)Nc2ccccc2C(=O)N2CCCC2)c1	.	10.6%	-5.1%	-24.6%
COc1ccccc1N1CCN(c2nc3ccccc3nc2C(C#N)C(=O)OC(C)C)CC1 (stereo unspecified)	1.85µM*	-1.0%	-45.0%	2.08µM*
COCc1c(C(=O)OCC(=O)NCCN2C(=O)CSC2=O)oc2ccccc12	8.4%	-14.2%	-10.0%	9.3%
CN(C)C(=O)Oc1ccc(OCc2nc3ccccc3[nH]2)cc1	104.2%	-60.6%	-4.4%	120.0%
COC(=O)C1C(=O)C2=C(CC1C)NC(C)=C(C(=O)OC1CCCCC1)C2c1ccc(N(C)C)cc1 (stereo unspecified)	5.86µM*	-3.0%	-12.2%	36.8%
COC(=O)C1=C(c2cccc(OCc3ccccc3)c2)C[C@@H]2CC[C@H]1N2C(=O)NCc1ccc2[nH]ccc2c1	13.1µM*	1.3%	.	?
COc1ccc(N2CCN(C(=O)COC(=O)c3oc4ccc(OC)cc4c3C)CC2)cc1	?	?	.	11.2%
SMILES	Pf growth 48h	SARS PLP yeast	NS1 inh	Pf growth 96h
O=C(Nc1ccccc1Br)C1CCC(=O)N1Cc1ccccc1Cl (stereo unspecified)	-3.2%	6.2%	16.1%	3.1%
CC1CCCC(NC(=S)NC(=O)c2cncc(Br)c2)C1C (stereo unspecified)	13.1µM*	?	3.3%	23.3%
O=C(Nc1ccc2c(c1)CCCN2C(=O)c1ccco1)c1cc([N+](=O)[O-])ccc1Cl	14.7µM*	1.6%	.	?
Cn1c(N)c(C(=O)COC(=O)/C=C/c2cccc(F)c2)c(=O)n(C)c1=O	11.7µM*	-1.1%	.	-83.5%
O=C(Nc1ccc2nc(-c3ccco3)c(-c3ccco3)nc2c1)N1CCCCCC1	?	-4.8%	?	10.4%
Nn1c(SCC(=O)N2CCCc3ccccc32)nnc1-c1ccc(Cl)cc1	0.0%	1.9%	10.8%	11.7µM*
CCOC(=O)c1ccc(NC(=S)NNC(=O)c2cc(-c3cccnc3)nc3ccccc23)cc1	4.15µM*	3.4%	7.9%	66.1%
Cc1onc(-c2ccccc2Cl)c1C(=O)NCc1ccccn1	-6.5%	0.6%	-1.1%[9.22 µM]	.
CSc1ccc(NS(=O)(=O)c2ccc(-n3cnnn3)cc2)cc1	?	4.1%	12.2%	?
CCN=c1scc(C)n1/N=C/c1cc(Br)c(O)c(OC)c1	?	-0.8%	.	5.86µM*
Cc1ccc(-c2ccc(/C=N\NC(=O)c3cc4c(ccc5ccccc54)o3)o2)cc1[N+](=O)[O-]	?	-3.0%	15.3%	2.94µM*
O=C(NCCCN1CCOCC1)/C(=C/c1cccs1)NC(=O)c1ccccc1	8.0%	-1.2%	-5.0%	17.8%
COc1ccc2cc(C=NS(=O)(=O)c3ccc(C)cc3)n(C)c2c1	40.3%	2.2%	.	51.4%
CSc1ccccc1NC(=O)CN(C)C(C)C(=O)NCc1ccc2c(c1)OCO2 (stereo unspecified)	.	-7.1%	.	.
CCN(CC)S(=O)(=O)c1ccc(OC(C)C)c(NC(=O)c2c3c(nc4ccccc24)CCN(Cc2ccccc2)C3)c1	2.62µM*	25.9%	-8.5%	2.94µM*
Cc1ccc(C(=O)Nc2cccc(C(F)(F)F)c2)cc1NC(=O)c1[nH]cnc1C(N)=O	.	12.0%	.	.
O=C(CN(Cc1ccco1)C(=O)c1cc(=O)[nH]c2ccccc12)Nc1ccccc1Br	?	6.4%	5.5%	9.28µM*
O=C(NC(=S)Nc1ccc(N2CCCCC2)cc1)c1ccco1	144.0%	-2.1%	-0.6%	13.5%
COCCN(C(=O)COC(=O)C(c1ccccc1)c1ccccc1)c1c(N)n(Cc2ccccc2)c(=O)[nH]c1=O	10.4µM*	2.5%	.	7.38µM*
COC(=O)c1ccc(NC(=O)CS(=O)(=O)c2ccccc2)cc1	12.4%	?	-10.1%	-28.9%
N#CCC(=O)N/N=C/c1c(-c2ccccc2)n(-c2ccccc2)c2ccccc12	9.28µM*	-15.1%	12.0%	?
COc1ccc(CNc2nc(=S)[nH]c3cc(OC)c(OC)cc23)cc1	-29.5%	0.7%	1.1%	-19.8%
Cc1ccc(-c2[nH]ncc2/C=N/n2c(COc3ccccc3)nc3ccccc3c2=O)cc1	11.7µM*	-6.3%	11.7%	10.4µM*
CC1(C)Oc2ccc3ccc(=O)oc3c2[C@@H](O)[C@@H]1O	?	8.2%	.	69.9%
CCOc1ccc(/C(O)=C2/C(=O)C(=O)N(CCCN3CCOCC3)C2c2ccc(C)cc2)cc1C (stereo unspecified)	159.1%	3.5%	3.6%	38.8%
Cc1ccc(N(Cc2ccccc2)C(=O)c2cccc(S(=O)(=O)N3CC(C)OC(C)C3)c2)cc1 (stereo unspecified)	10.4µM*	4.2%	.	?
CCOC(=O)c1ccccc1NC(=O)c1cccc2c1C(=O)N(C1CCN(C(=O)OCC)CC1)C2	.	9.7%	-64.5%	-3.2%

From PubChem BioAssay
